# Measured values reported in PubChem BioAssay.
# Several values for one entry are separate records, joined by “and”; a condition that tells them apart may be missing. Identical values can stand only once. Activity calls are given as the source filed them.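 The calls were made as follows, unless noted: active = compounds whose cell count with miR-34 switched on is under 0.7 times the count with it off; inactive = the rest.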
# Columns and labels:
# [1] = stimulators of nuclear beta-catenin in C2C12, primary screen, imaging, WNT3A-conditioned medium, mouse C2C12, NPC library (AID 1117326; in the data active = nuclear beta-catenin stimulation mostly above about 4.2%, no sharp cut-off; inactive = mostly below about 10%; also: reference of the scale not given here); settings: stronger effect = higher value
# [2] = stimulators of insulin release from INS-1E, primary screen, cell-based, 5 mM glucose, NPC library (AID 1117329;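 active = compound raises insulin release from rat beta cells at 5 mM glucose, no numeric limit stated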; also: reference of the scale not given here); settings: rat INS-1E insulin secretion, at 10 µM, stronger effect = higher value
# [3] = growth inhibition of GSK3B-pretreated HCT116 cells – cell-based, CellTiter-Glo, 0.2 to 20 µM (AID 1117336;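 active = compounds lowering colon cancer cell viability after pretreatment blocking the GSK3B kinase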); settings: HCT116 viability after GSK3B inhibitor, at 20 µM, stronger effect = higher value
# [4] = inhibition of endothelial tube formation, primary screen, imaging, VEGF stimulated, CD31 staining, tube area, NPC library (AID 1117340;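 active = compound that reduces growth-factor-driven endothelial tube area in a mixed cell culture, no cutoff stated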); settings: VEGF-stimulated ADSC/ECFC co-culture, at 10 µM, stronger effect = higher value
# [5] = glucagon-like peptide 1 release enhancers, primary assay, NCI-H716 cell line, NPC library (AID 1117341;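 active = compound raises GLP1 secretion from the human gut endocrine cells, with no numeric limit stated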; also: reference of the scale not given here); settings: NCI-H716 cells, at 10 µM, stronger effect = higher value
# [6] = HCT116 colon cancer cell growth inhibition, primary screen, CellTiter-Glo luminescence, NPC library (AID 1117342;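 active = compounds that lower survival of HCT116 colon cancer cells in the luminescence readout, no numeric limit stated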); settings: at 20 µM (top of the series)
# [7] = CellTiter-Glo luminescent readout of SW480 viability loss, NPC library primary (AID 1117343;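 active = compounds that lower viability of the colon cancer cells in the luminescence readout, with no numeric limit stated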); settings: CellTiter-Glo luminescence; at 20 µM (top of the series)
# [8] = decreased DLD-1 cellular survival, CellTiter-Glo luminescent readout, NPC compound collection, primary HTS (AID 1117346;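 active = compounds that lower survival of DLD-1 colon cancer cells in the luminescence readout, no cutoff given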); settings: DLD-1 viability, CellTiter-Glo luminescence; at 20 µM (top of the series)
# [9] = sensitizers of A549 cells to miR-34 induction, primary screen, imaging, A549 dox-inducible miR-34, nuclei and caspase counts (AID 1347080); settings: A549 miR-34 inducible, Hoechst nuclei count, 48 h
# [10] = viability rescue of complex I mutant cybrids, primary screen, cell-based, galactose medium, ATP luminescence (AID 1645843;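 active = z-score of at least 1.8 in each of two replicates, scored against plate mean and spread of sample wells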;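 also: positive z means more ATP and so rescue of galactose-driven cybrid death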); settings: complex I mutant cybrid cells, 72 h, stronger effect = higher value
# [11] = tested on: Aerobactin synthetase IucA (Klebsiella pneumoniae, hypervirulent); experiment: IucA enzyme inhibition, biochemical, LOPAC library, absorbance readout (AID 1346212; call rule not given here;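 also: 100% = no compound wells and 0% = no enzyme wells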); settings: IucA enzyme assay, absorbance (OD) readout; stronger effect = lower value;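 tested at 8 µM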
# [12] = hESC survival regulators, cell-based (AID 493140; call rule not given here;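 also: cells exposed to compounds for four days before counting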); settings: human embryonic stem cell survival screen; stronger effect = higher value
# [13] = liver-stage malaria parasite growth inhibition, primary screen, cell-based, HepG2, luciferase luminescence, HepG2 viability (AID 624349; in the data active = parasite load remaining mostly below about 12%, no sharp cut-off; inactive = mostly above about 10%;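 also: 100% = mean of DMSO negative control wells on the same plate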); settings: P. berghei liver stage in HepG2, luciferase luminescence, concentration not given here; parasite load remaining: stronger effect = lower value; viability: measured here: HepG2 viability without parasites
# [14] = survival rescue of mitochondrial mutant cells in low glucose, primary screen, MELAS cybrids, Rieske KO mouse fibroblasts, CellTiter-Glo (AID 1508586;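 active = mean z-score across replicates of 1.96 or higher in either the MELAS or the Rieske mutant cell line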;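 also: z relative to plate mean and SD of compound and empty wells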)
# [15] = measured here: relative caspase fold change +Dox/-Dox
# [16] = measured here: total cells with miR-34 induction, stronger effect = lower value
# [17] = measured here: total cells without miR-34 induction
structure (smiles),measurement,setting,value
Cc1ncsc1CCCl,nuclear beta-catenin stimulation,[1]; at 10 µM,1% (inactive)
same,nuclear beta-catenin stimulation,"[1]; stimulation, at 2 µM",2.4%
same,insulin secretion stimulation,[2],-0.8% (inactive)
same,viability decrease,[3],-208% (inactive)
same,tube area decrease,[4],-22% (inactive)
same,GLP1 secretion stimulation,[5],-0.4% (inactive)
same,inhibition of viability,[6],-3.1% (inactive)
same,viability decrease (inhibition),[7],43.8% (inactive)
same,viability decrease (inhibition),[8],72.4% (active)
same,fold change,[9]; stronger effect = lower value,0.959 (inactive) and 0.961 (inactive)
same,fold change,[9]; [15],0.758 and 0.938
same,cell count,[9]; [16],9720 and 8120
same,cell count,[9]; [17],10100 and 8450
same,z-score,[10],0.7 (inactive) and 0.075 (inactive)
CN1[C@@H]2CC[C@H]1CC(OC(=O)c1cc(Cl)cc(Cl)c1)C2 (some centres undefined),nuclear beta-catenin stimulation,[1]; at 10 µM,5.5% (inactive)
same,nuclear beta-catenin stimulation,"[1]; stimulation, at 2 µM",3.7%
same,insulin secretion stimulation,[2],14.4% (inactive)
same,viability decrease,[3],59.7% (active)
same,tube area decrease,[4],2.2% (inactive)
same,GLP1 secretion stimulation,[5],13.6% (inactive)
same,inhibition of viability,[6],87.1% (active)
same,viability decrease (inhibition),[7],63.5% (active)
same,viability decrease (inhibition),[8],85.1% (active)
same,remaining activity,[11],96.1% (inactive)
Cc1ccc(S(=O)(=O)N[C@@H](CCCCN)C(=O)CCl)cc1,nuclear beta-catenin stimulation,[1]; at 10 µM,2.3% (inactive)
same,nuclear beta-catenin stimulation,"[1]; stimulation, at 2 µM",0%
same,insulin secretion stimulation,[2],0.9% (inactive)
same,viability decrease,[3],-9.5% (inactive)
same,tube area decrease,[4],13% (inactive)
same,GLP1 secretion stimulation,[5],-1.9% (inactive)
same,inhibition of viability,[6],-8.6% (inactive)
same,viability decrease (inhibition),[7],12.5% (inactive)
same,viability decrease (inhibition),[8],-7% (inactive)
same,remaining activity,[11],114% (inactive)
same,fold change,[9]; stronger effect = lower value,0.989 (inactive) and 0.965 (inactive)
same,fold change,[9]; [15],1.42 and 1.58
same,cell count,[9]; [16],9040 and 5750
same,cell count,[9]; [17],9130 and 5960
same,z-score,[10],-0.59 (inactive)
C=CCN1C[C@H](C)N([C@H](c2ccc(C(=O)N(CC)CC)cc2)c2cccc(OC)c2)C[C@H]1C,nuclear beta-catenin stimulation,[1]; at 10 µM,1.7% (inactive)
same,nuclear beta-catenin stimulation,"[1]; stimulation, at 2 µM",-0.7%
same,insulin secretion stimulation,[2],-1.1% (inactive)
same,viability decrease,[3],4.6% (inactive)
same,tube area decrease,[4],3.8% (inactive)
same,GLP1 secretion stimulation,[5],5.2% (inactive)
same,inhibition of viability,[6],35% (inactive)
same,viability decrease (inhibition),[7],6% (inactive)
same,viability decrease (inhibition),[8],23.5% (inactive)
same,remaining activity,[11],109% (inactive)
same,fold change,"[9]; stronger effect = lower value, cell number ratio, induced over uninduced",0.944 (inactive)
same,fold change,[9]; [15],1.05
same,cell count,[9]; [16],8480
same,cell count,[9]; [17],8990
same,z-score,[10],0.105 (inactive)
Fc1ccc(C(OCCN2CCN(CCCc3ccccc3)CC2)c2ccc(F)cc2)cc1,survival,[12],2.08 (inactive)
same,parasite load remaining,[13],40.3% (inactive) and 56% (inactive)
same,viability,[13],74.4% and 71%
same,nuclear beta-catenin stimulation,[1]; at 10 µM,21.5% (inactive)
same,nuclear beta-catenin stimulation,"[1]; stimulation, at 2 µM",-0.6%
same,insulin secretion stimulation,[2],4.65% (inactive)
same,viability decrease,[3],118% (active)
same,tube area decrease,[4],30.2% (inactive)
same,GLP1 secretion stimulation,[5],7.4% (inactive)
same,inhibition of viability,[6],124% (active)
same,viability decrease (inhibition),[7],159% (active)
same,viability decrease (inhibition),[8],102% (active)
same,remaining activity,[11],111% (inactive)
same,fold change,[9]; stronger effect = lower value,1.71 (inactive) and 1.06 (inactive) and 1.14 (inactive)
same,fold change,[9]; [15],0.907 and 1.17 and 0.595
same,cell count,[9]; [16],1750 and 3970 and 2030
same,cell count,[9]; [17],1020 and 3730 and 1770
same,z-score,"[14]; MELAS cybrid survival, CellTiter-Glo 48 h, stronger effect = higher value",-0.775 (inactive)
same,z-score,"[14]; Rieske KO mouse fibroblast survival, CellTiter-Glo 72 h",0.399
same,z-score,[10],-1.03 (inactive) and -1.23 (inactive)
